# According to PubChem BioAssay AID743286 (National Center for Advancing Translational Sciences (NCATS), 2014):
# Screen size: about 1,100 compounds; about 340 (31%) were called active. Roughly 40% stayed inconclusive and do not appear here. Calls follow the shape of the dose curve; as a rule, active = well fitted inhibition curve with a large enough effect; inconclusive = small, poorly fitted or top-dose-only effect; inactive = flat fitted curve, though single readings scatter. These entries were drawn from the full list. Where a call stands in place of a potency, no number is given.
# Molecular target: Phosphatidylinositol 5-phosphate 4-kinase type-2 alpha (Homo sapiens) (UniProt P48426)
# Assay: qHTS for Inhibitors of PI5P4K: Confirmation in Primary Assay; also: nearly all actives have a fitted effect of over 65% in size
# Settings: PI5P4Kalpha enzyme, ADP-Glo luminescence, 60 min; series mostly up to 76.9 µM
# Outline: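 Human PI5P4Kα activity was measured as ADP generation using ADP-Glo luminescence. Reactions ran 60 minutes at room temperature with 5 microM ATP in buffered conditions at pH 7.4 containing 5% DMSO.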
# Potency is read from the fitted curve at half-maximal effect.
# Phosphatidylinositol 5-phosphate 4-kinase type-2 alpha (Homo sapiens), sequence (P48426 whole entry, looked up): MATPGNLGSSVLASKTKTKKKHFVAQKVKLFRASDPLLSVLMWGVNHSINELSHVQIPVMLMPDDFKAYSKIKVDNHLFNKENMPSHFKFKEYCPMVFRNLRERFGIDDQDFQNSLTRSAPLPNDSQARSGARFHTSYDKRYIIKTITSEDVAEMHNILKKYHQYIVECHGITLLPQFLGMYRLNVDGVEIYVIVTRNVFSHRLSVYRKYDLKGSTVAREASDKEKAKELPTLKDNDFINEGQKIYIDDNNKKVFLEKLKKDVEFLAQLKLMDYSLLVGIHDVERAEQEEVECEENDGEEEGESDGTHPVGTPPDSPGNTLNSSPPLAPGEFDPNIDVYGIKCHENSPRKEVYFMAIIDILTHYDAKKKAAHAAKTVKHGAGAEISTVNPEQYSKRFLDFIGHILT
row,Structure (SMILES),Potency
1,O=S(=O)(c1ccc2nc(-c3ccco3)c(-c3ccco3)nc2c1)N1CCOCC1,15.8 µM (active)
2,CC(C)C(=O)Nc1ccccc1N1CCN(S(C)(=O)=O)CC1,inactive
3,O=C(NCCN1CCN(c2ccccc2)CC1)C1CCCN(S(=O)(=O)c2cnc[nH]2)C1 (configuration not stated),inactive
4,CCO[C@@H]1OC(C(=O)NCc2ccccc2)=C[C@H](C(C)(C)C)[C@H]1CCCO,inactive
5,Clc1ccc2nc(-c3ccco3)c(Cc3ccccc3)n2c1,inactive
6,Cc1ccc(C(CCN(Cc2ccccc2)C(=O)c2ccco2)c2ccco2)cc1 (configuration not stated),14.1 µM (active)
7,CCOc1ccc(S(=O)(=O)N2CCN(c3ccc(C)cc3C)CC2)cc1,inactive
8,Cc1csc(=O)n1CCC(=O)OCC(=O)Nc1ccc(N2CCOCC2)cc1,inactive
9,COc1ccc(N2CSC3=C(C#N)C(c4ccc(OC)c(OC)c4)CC(=O)N3C2)c(OC)c1 (configuration not stated),12.6 µM (active)
10,O=C(NCc1cc([N+](=O)[O-])ccc1O)c1cccc(NS(=O)(=O)c2ccccc2)c1,14.1 µM (active)
11,COCc1ccc2oc(C(=O)O)cc2c1,inactive
12,COc1cc(OC)cc(-c2nnc(NC(=O)CCS(=O)(=O)c3ccc(C)cc3)o2)c1,inactive
13,CCOC(=O)c1cnc2cc(C)ccn2c1=O,inactive
14,COc1ccc2[nH]c(=O)c(CN(Cc3nnnn3Cc3ccco3)C3CCCCC3)cc2c1,inactive
15,O=C(NCCCN1CCOCC1)c1sc2cc([N+](=O)[O-])ccc2c1Cl,14.1 µM (active)
16,Cc1cccc(N=c2oc3cc(O)ccc3cc2C(N)=O)c1,14.1 µM (active)
17,Cc1ccc(-c2cc(C(=O)O)c3cc(Br)ccc3n2)o1,25.1 µM (active)
18,O=C(Nc1nnc(-c2ccncc2)o1)c1ccccc1,inactive
19,O=S(=O)(Nc1ccccc1N1CCCCC1)c1ccc(Cl)s1,inactive
20,COc1ccc(CCCc2nnc(SCc3nc4ccccc4c(=O)[nH]3)n2C)cc1,inactive
21,Cc1cc(C)c(NC(=O)OCCN2CCOCC2)c(C)c1,inactive
22,O=C(COc1cccc2ccccc12)Nc1ccc(Cl)cc1C(=O)O,25.1 µM (active)
23,O=C(CCS(=O)(=O)c1ccc(Br)cc1)NCc1ccc(F)cc1,inactive

row,Structure (SMILES),Potency
1,N=c1oc2ccc3ccccc3c2cc1C(N)=S,inactive
2,Cc1ccc(Nc2nc(C)c3c(n2)CC(C)CC3=O)c(C)c1 (configuration not stated),inactive
3,O=S(=O)(O)c1cc(O)c2cc(Nc3ccccc3)ccc2c1,2 µM (active)
4,CN(c1cccc(NC(=O)c2ccc(N(C)S(=O)(=O)c3ccccc3)cc2)c1)S(C)(=O)=O,inactive
5,COCc1cc(N2CCCCC2)nc(-c2ccccc2)n1,inactive
6,COc1ccc(S(=O)(=O)N2CCCC(C(=O)Nc3cccnc3)C2)cc1Cl (configuration not stated),inactive
7,COc1cccc2cc(C(C)N(CCCN3CCOCC3)C(=O)Nc3ccccc3)oc12 (configuration not stated),inactive
8,Cc1cc(NC(=O)Nc2ccccc2[N+](=O)[O-])no1,inactive
9,O=C(Nc1cccc(S(=O)(=O)NC2=NCCC2)c1)c1cc(-c2ccco2)nc2ccccc12,2.51 µM (active)
10,CCNC(=O)COC(=O)c1cc(-c2ccco2)nc2ccccc12,14.1 µM (active)
11,Nc1c(C(=O)O)cnc2c(-c3ccc(Cl)cc3)cnn12,6.31 µM (active)
12,Cc1noc(C)c1CCC(=O)N1CCCC(CCC(=O)NCc2ccc(F)c(F)c2)C1 (configuration not stated),inactive
13,COC(=O)Cc1c(C)nc2nc(-c3ccc(C)cc3)[nH]n2c1=O,6.31 µM (active)
14,CCOC(=O)C1CCCN(C(=O)c2cc(-c3ccco3)nc3ccccc23)C1 (configuration not stated),3.16 µM (active)
15,S=C(NCc1ccccc1)N1CCc2ccccc2C1,inactive
16,Cc1nc2ccccc2nc1OCC(=O)NCc1ccc2c(c1)OCO2,inactive
17,Cc1cccc(-n2c(SCC(N)=O)nc3c(c2=O)C2(CCCC2)Cc2ccccc2-3)c1,inactive
18,Cc1nc(N)sc1-c1csc(Nc2cccc(C(=O)O)c2)n1,15.8 µM (active)
19,CC(C)(C)NC(=O)Nc1ccc(Cn2cc(C(F)(F)F)ccc2=O)cc1,inactive
20,O=[N+]([O-])c1ccc(-c2cc(-c3ccc(Cl)cc3)n[nH]2)cc1,inactive
21,COc1ccc(N(C(=O)C2CSC(=O)C2)C(C(=O)NC(C)(C)C)c2ccncc2)cc1 (configuration not stated),inactive
22,CC(=O)c1ccc(NC(=O)c2noc3c2CCC3)cc1,35.5 µM (active)
23,O=C(Nc1ccc(O)c2c(=O)cc(-c3ccccc3Cl)oc12)c1ccc(Cl)c(Cl)c1,inactive

row,Structure (SMILES),Potency
1,CCCCC1=CC2=CC(=O)C(C)(OC(=O)C3CCCC3)C(=O)C2=CO1 (configuration not stated),15.8 µM (active)
2,Cc1ccc(NC(=O)Nc2cccs2)cc1,inactive
3,COc1ccc(N2CSC3=C(C#N)C(c4cccc(OC)c4OC)CC(=O)N3C2)cc1 (configuration not stated),7.08 µM (active)
4,O=c1cc(-c2ccccc2)[nH]n1-c1nc2ccccc2[nH]1,15.8 µM (active)
5,COc1ccccc1NC(=O)Cc1nnc(SCC(=O)Nc2ccccc2F)n1C,inactive
6,Cc1ccn2c(NC3CCCC3)c(-c3cccs3)nc2c1,inactive
7,O=C(O)c1ccc(Cl)c(S(=O)(=O)Nc2ccc3[nH]c(=O)[nH]c3c2)c1,inactive
8,CCCn1c(SCC(=O)N2c3ccccc3Sc3ccccc32)nc2c1c(=O)n(C)c(=O)n2C,inactive
9,CCOc1ccc(OCc2ccc(C(=O)N3CCOCC3)cc2)cc1,inactive
10,O=C(CCS(=O)(=O)c1ccc2c(c1)NC(=O)CS2)NCCc1ccc(Cl)cc1,inactive
11,Cn1c(=O)c2[nH]c(-c3ccc(S(=O)(=O)O)cc3)nc2n(C)c1=O,12.6 µM (active)
12,O=C(Nc1nnc(SCc2ccc(Cl)cc2)s1)c1ccco1,inactive
13,c1ccc2c(OCCCCN3CCOCC3)cccc2c1,inactive
14,Cc1cccc(NC(c2ccc(O)cc2)c2ccc3ccc(C)nc3c2O)n1 (configuration not stated),22.4 µM (active)
15,Cc1ccc(-c2nc3c(c(=O)[nH]c(=O)n3Cc3ccccc3)n2C)o1,5.62 µM (active)
16,COCCn1c(SCC(=O)Nc2cccc(S(N)(=O)=O)c2)nc2cc(Cl)ccc2c1=O,inactive
17,N#Cc1ccc(COC(=O)CC(NC(N)=O)c2ccc(Cl)cc2)cc1 (configuration not stated),inactive
18,CC(=O)N1c2ccc(S(=O)(=O)NCCC(=O)N(C)C3CCCCC3)cc2CC1C (configuration not stated),inactive
19,CCc1cc(=O)oc2cc(C)c(CN3CCCCC3)c(O)c12,inactive
20,O=C(Oc1ccc(N(Cc2cccs2)C2=NS(=O)(=O)c3ccccc32)cc1)c1ccccc1Cl,inactive
21,O=c1[nH]c2ccccc2n2c(-c3ccccc3)nnc12,5.01 µM (active)
